14 molecules from PubChem BioAssay (NCI) can be followed below.

The structures appear in SMILES notation. This is part of a sample that, as a whole, favours compounds with a hit. Of some 83,000 tested, about 20% had one in any assay.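 Activity criterion: percent growth below 10, measured after cells in 96-well plates were exposed to a single compound concentration for 48 hours.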 Unmarked numbers belong to inactive results. Activity calls are given as the source filed them.

Some test systems named below: NCI-H23 lung; NCI-H226 lung; NCI-H322M lung; HOP-62 NSCLC; NCI-H460 lung; HOP-92 NSCLC; NCI-H522 lung; A549/ATCC NSCLC; 786-0 renal; COLO 205 colon.
What all share (assay): NCI-60 one-dose screen, 48 h (100 = growth as untreated, 0 = no growth, -100 = all killed)
Holding throughout (settings): 10 µM unless noted

For the molecule `COc1cc2ncnc(Oc3ccc(NC(=O)Nc4ccc(C5(C#N)CCCC5)cc4)c4ccccc34)c2cc1OC`, the growth in the assay on NCI-H23 lung was 47.6%; with NCI-H226 lung, 80.3%; in the assay with NCI-H322M lung it was 66.7%; with HOP-62 NSCLC, 41.5%; with NCI-H460 lung, 19.3%; with HOP-92 NSCLC it was -39.8% (active). For the same molecule, the growth in the assay on NCI-H522 lung is 37.8%; with A549/ATCC NSCLC, 25.6%; in the assay on 786-0 renal, -40.7% (active); in the assay with COLO 205 colon, 82.5%.
On to `CC(/C=C/C=C(\C)[C@H](O)[C@H](C)C(=O)O[C@H]1C[C@H](C)C=C2C=C[C@@]3(C)O[C@@H](O)CC(=O)[C@]3(C)[C@H]21)=C\C=C\C(=O)O`, for which the growth was -6.25% (active) in the assay with NCI-H23 lung; -3.28% (active) with NCI-H226 lung; 4.63% (active) in the assay on NCI-H322M lung; -3.68% (active) with HOP-62 NSCLC; 2.9% (active) in the assay on NCI-H460 lung; -14.2% (active) with HOP-92 NSCLC. Further, the growth was -11.8% (active) in the assay on NCI-H522 lung, 3.63% (active) in the assay with A549/ATCC NSCLC, 1.96% (active) with 786-0 renal and -55.9% (active) in the assay with COLO 205 colon.
On to `Nc1ncc(-c2ccc3ncnc(Nc4ccc(F)c(Cl)c4)c3c2)cn1`, for which the growth in the assay on NCI-H23 lung is 56.2%; with NCI-H226 lung, 55.5%; in the assay on NCI-H322M lung, 33%; with HOP-62 NSCLC, 57.5%; in the assay with NCI-H460 lung it was 11.9%; in the assay on HOP-92 NSCLC, 31.9%. Besides, the growth was 42.9% with NCI-H522 lung, 34.6% with A549/ATCC NSCLC, 6.18% (active) with 786-0 renal and 32.3% in the assay on COLO 205 colon.
For `COc1ccc(-c2nn(-c3ccc(NC(=O)Nc4cc(C(F)(F)F)cc(C(F)(F)F)c4)cc3)cc2-c2ccncc2)cc1Cl`, the growth in the assay with NCI-H23 lung was 8.51% (active); in the assay on NCI-H226 lung, 0.753% (active); with NCI-H322M lung it was 30.9%; with HOP-62 NSCLC, 19.5%; in the assay with NCI-H460 lung, -2.26% (active); with HOP-92 NSCLC, -21.6% (active). The growth is -8.92% (active) with NCI-H522 lung, 14.6% in the assay on A549/ATCC NSCLC, 1.94% (active) in the assay on 786-0 renal and -33.4% (active) in the assay with COLO 205 colon.
With `Cc1cn(C2CC(N=[N+]=[N-])C(COP(=O)(O)OP(=O)(O)OP(=O)(O)O)O2)c(=O)[nH]c1=O` (stereo not given), the growth is 94.7% with NCI-H23 lung; 115% in the assay on NCI-H226 lung; 102% in the assay with NCI-H322M lung; 94.1% in the assay on HOP-62 NSCLC; 82.4% in the assay on NCI-H460 lung; 50.9% in the assay with HOP-92 NSCLC. For the same molecule, the growth in the assay on NCI-H522 lung is 92.9%; in the assay on A549/ATCC NSCLC, 146%; with 786-0 renal, 95.2%; in the assay with COLO 205 colon it was 119%.
As to `FC(F)(F)c1cccc([Si](F)(c2cccc(C(F)(F)F)c2)c2cccc(C(F)(F)F)c2)c1`, the growth in the assay on NCI-H23 lung was 43.4%; with NCI-H226 lung, 70.3%; with NCI-H322M lung it was 91%; in the assay on HOP-62 NSCLC, 90.2%; in the assay with NCI-H460 lung, 73.9%; in the assay on HOP-92 NSCLC, 16.1%. The growth in the assay on NCI-H522 lung is 53.2%; in the assay on A549/ATCC NSCLC it was 78.1%; with 786-0 renal, 50.5%; with COLO 205 colon, 102%.
`COc1ccc(-c2nnc(SCC(=O)Nc3ccc(C(=O)/C=C/c4ccccc4)cc3)o2)cc1OC`: the growth in the assay on NCI-H23 lung was 88%; in the assay with NCI-H226 lung it was 89%; in the assay on NCI-H322M lung, 90.8%; in the assay with HOP-62 NSCLC it was 119%; in the assay with NCI-H460 lung it was 103%; in the assay on HOP-92 NSCLC, 105%. The growth with NCI-H522 lung is 91.4%; with A549/ATCC NSCLC, 97.7%; in the assay with 786-0 renal it was 101%; in the assay with COLO 205 colon it was 113%.
Take `COc1cc(/C=C/C(=O)c2ccc(Oc3ncnc4ccccc34)cc2)cc(OC)c1OC`: the growth in the assay with NCI-H23 lung is 80.3%; in the assay with NCI-H226 lung it was 98.5%; in the assay with NCI-H322M lung, 69.5%; in the assay on HOP-62 NSCLC, 81.9%; with NCI-H460 lung it was 84.5%; in the assay with HOP-92 NSCLC, 109%. Moreover, the growth with NCI-H522 lung is 52.7%; in the assay with A549/ATCC NSCLC, 73.1%; in the assay with 786-0 renal, 82.2%; in the assay with COLO 205 colon, 109%.
On to `CCCCOc1c(N)cc(Cl)cc1C(=O)OCCN(CC)CC`, for which the growth in the assay with NCI-H23 lung is 104%; with NCI-H226 lung, 94.1%; in the assay with NCI-H322M lung it was 86%; with HOP-62 NSCLC, 91.8%; in the assay on NCI-H460 lung, 108%; with HOP-92 NSCLC, 89.6%. Moreover, the growth in the assay with NCI-H522 lung was 53.1%; in the assay with A549/ATCC NSCLC it was 86.5%; in the assay on 786-0 renal it was 92.8%; with COLO 205 colon it was 115%.
Turning to `Cn1cnc([N+](=O)[O-])c1N1c2ccncc2Sc2ccncc21`, the growth is 91.2% with NCI-H23 lung; 82.1% with NCI-H226 lung; 110% with NCI-H322M lung; 93.3% in the assay with HOP-62 NSCLC; 106% in the assay on NCI-H460 lung; 77.1% in the assay on HOP-92 NSCLC. Further, the growth with NCI-H522 lung was 72.5%; with A549/ATCC NSCLC, 104%; with 786-0 renal, 110%; in the assay with COLO 205 colon, 89.6%.
As for `O=C(COc1ccc(Cl)cc1Cl)N1N=C(c2ccc(Cl)cc2Cl)CC1(O)c1cc(F)c(Cl)cc1Cl` (stereo not given), the growth was 98.7% in the assay with NCI-H23 lung; 149% with NCI-H226 lung; 110% in the assay on NCI-H322M lung; 105% in the assay on HOP-62 NSCLC; 107% in the assay on NCI-H460 lung; 84.5% in the assay on HOP-92 NSCLC. Also, the growth in the assay on NCI-H522 lung is 95%; with A549/ATCC NSCLC, 107%; in the assay on 786-0 renal, 101%; in the assay with COLO 205 colon it was 95.4%.
Turning to `Cc1cccc(NC(=O)CCc2ccc(N3C(N)=NC(N)=NC3(C)C)cc2)c1`, the growth in the assay on NCI-H23 lung is 30.6%; with NCI-H226 lung it was 100%; in the assay on NCI-H322M lung it was 42.7%; with HOP-62 NSCLC, 24%; in the assay on NCI-H460 lung it was 19.8%; in the assay with HOP-92 NSCLC, 32.5%. The growth with NCI-H522 lung was 0.83% (active); in the assay on A549/ATCC NSCLC it was 11.8%; in the assay with 786-0 renal, -7.98% (active); in the assay on COLO 205 colon it was 73.6%.
For the molecule `c1nc(SC2=NCCN2)c2[nH]cnc2n1`, the growth in the assay on NCI-H23 lung was 46.2%; in the assay on NCI-H226 lung, 46.9%; in the assay on NCI-H322M lung, 36.3%; in the assay with HOP-62 NSCLC it was 23.2%; in the assay with NCI-H460 lung, 66.5%; in the assay on HOP-92 NSCLC, 36.2%. The growth in the assay on NCI-H522 lung is 25%; with A549/ATCC NSCLC it was 82.9%; with 786-0 renal it was 22.7%; with COLO 205 colon, 56.8%.
Regarding `CC(C)Cn1cnc2c3ccccc3nc(NCn3nc(-c4cc(Cl)cc(Cl)c4Cl)oc3=S)c21`, the growth in the assay with NCI-H23 lung was 80.4%; in the assay on NCI-H226 lung it was 99%; in the assay on NCI-H322M lung, 91.6%; in the assay with HOP-62 NSCLC, 66.4%; in the assay with NCI-H460 lung, 110%; in the assay on HOP-92 NSCLC, 50.7%. The growth is 74% in the assay on NCI-H522 lung, 99.9% with A549/ATCC NSCLC, 75.5% with 786-0 renal and 97.5% in the assay on COLO 205 colon.
